# Screens: PubChem BioAssay, several laboratories
# EBNA-1 inhibitor: blocks EBNA-1 binding to DNA. inhibition, % at 14.8 µM. 300,000 compounds, 0.34% hits. EBNA-1 DNA binding, fluorescence polarization. AID 1950; in the data active = inhibition above about 28%
# ZTA counter: counter-screen for EBNA-1 inhibitors: inhibitors of Epstein-Barr virus ZTA. P03206. ZTA-DNA binding, fluorescence polarization. inhibition, % at 11 µM. 320,000 compounds, 0.15% hits. AID 2234; in the data active = inhibition above about 33%
# Target sequence (P03206 whole entry, looked up): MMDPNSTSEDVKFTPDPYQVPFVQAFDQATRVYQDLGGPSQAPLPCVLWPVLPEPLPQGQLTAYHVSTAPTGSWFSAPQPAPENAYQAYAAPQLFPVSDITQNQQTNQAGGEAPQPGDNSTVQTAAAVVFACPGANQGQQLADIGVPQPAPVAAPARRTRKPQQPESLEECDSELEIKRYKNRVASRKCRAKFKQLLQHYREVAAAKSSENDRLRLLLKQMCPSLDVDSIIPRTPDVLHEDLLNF
# PolyA inh: inhibitors of polyadenylation in S. cerevisiae. S. cerevisiae SKY197-pL101 polyadenylation reporter, beta-gal luminescence; efflux-impaired pdr1/pdr3 knockout yeast; score 100 = 6 SD above DMSO. activity score, % at 12 µM. 300,000 compounds, 0.02% hits. AID 1875;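 active = lowest replicate activity score at least 50, where 100 means six control SD above control mean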;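 note: yeast exposed to compound for 9 h at 30 °C; higher score means more reporter readthrough which indicates perturbed polyadenylation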
# NALP1 inh: inhibitors of NALP1 inflammasome in yeast; S. cerevisiae NALP1/ASC/caspase-1 growth, X-gal OD620, 72 h; inhibition, % at 10 µM; 280,000 compounds, 0.61% hits; AID 2071; in the data active = inhibition mostly above about 24%, no sharp cut-off; inactive = mostly below about 32%
# dFosB activator: mouse delta FosB homodimer activation. P13346. purified delta FosB, TAMRA-CDK5 oligo fluorescence polarization; percent of positive-control signal above neutral wells. activation, % at 25 µM. 340,000 compounds, 0.99% hits. AID 493131;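 active = mean activation above about 17%, with every replicate also reaching it, limit read from the data, passing the limit was not always enough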
# Target sequence (P13346 whole entry, looked up): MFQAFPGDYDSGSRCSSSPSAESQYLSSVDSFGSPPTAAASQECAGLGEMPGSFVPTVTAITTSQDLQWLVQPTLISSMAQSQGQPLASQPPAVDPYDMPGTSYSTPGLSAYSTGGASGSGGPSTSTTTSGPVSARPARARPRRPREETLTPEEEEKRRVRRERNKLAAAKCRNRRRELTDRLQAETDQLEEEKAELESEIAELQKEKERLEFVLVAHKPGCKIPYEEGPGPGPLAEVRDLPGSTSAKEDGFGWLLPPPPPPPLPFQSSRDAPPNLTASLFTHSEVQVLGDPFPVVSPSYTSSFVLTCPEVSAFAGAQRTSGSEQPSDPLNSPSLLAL
# NALP3 yeast inh: blocks the NALP3 inflammasome reconstituted in yeast; Yeast reconstituted NLRP3/ASC/caspase-1, beta-gal luminescence, 24 h; inhibition, % at 10 µM; 330,000 compounds, 0.39% hits; AID 2825;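 active = inhibition of 50% or more; inactive = inhibition below 50%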;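 note: plate controls were induced DMSO wells for no effect and uninduced yeast grown without galactose for full effect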
# Active calls of the source: *; . = no result given; ! = not active in a repeat. An excerpt weighted towards active compounds, which were near 2.2% of everything screened.
SMILES,EBNA-1 inhibitor,ZTA counter,PolyA inh,NALP1 inh,dFosB activator,NALP3 yeast inh
COc1ccc(NC(=O)CSCC(=O)N(C)CCOc2ccc(Cl)cc2)cc1,3,3,5,.,-4,14
Cc1ccc(S(=O)(=O)c2ccc([N+](=O)[O-])cn2)cc1,12,26,-10,35*,2,-31
Cn1c(N)c(C(C[N+](=O)[O-])c2c(F)cccc2Cl)c(=O)n(C)c1=O (centres undefined),-21,4,18,44*,3,23
CCCCC(=O)Oc1c(S(=O)(=O)c2ccccc2)c(C)nn1C(C)(C)C,8,-10,8,22,-2,-4
Clc1ccccc1CO/N=C1\CCCc2nonc21,3,0,-23,43*,2,23
Cc1ccc(N(CC(=O)N2CCN(Cc3ccccc3)CC2)S(C)(=O)=O)cc1C,-3,-10,1,2,-9,23
CN(C)CCCN1C(=O)c2cccc3c([N+](=O)[O-])ccc(c23)C1=O,6,18,.,-26,19*,.
CCCc1ccc(S(=O)(=O)NCc2nnc(SC)n2C)cc1,3,1,7,-4,-1,11
COc1ccc(NC(=O)c2ccccc2NS(C)(=O)=O)cc1OC,-6,7,-8,12,4,15
O=C(/C=C\Nc1cccc(F)c1)c1ccc2c(c1)OCO2,40*,9,-19,11,4,20
COc1ccc(OC)c2c1C(=O)C(Cl)=C(Cl)C2=O,-5,5,-56,39*,-7,36
O=C1NC[C@@H](c2ccccc2)OC(=O)[C@@H](Cc2ccc(F)cc2)CC/C=C/C[C@@H]1CC(=O)N(CCO)Cc1ccccc1,.,.,.,.,-1,19
COc1cccc(NC(=O)CSc2nc(C3CC3)nc3ccccc23)c1,1,-13,-7,-4,4,37
CC(=O)C1=CN(Cc2ccccc2)CCC1=O,.,.,.,.,-5,.
O=S(=O)(NC1CCCCC1)c1ccc(Cl)s1,-12,6,-23,41*,-7,50
O=C(OCC(=O)N1CCC(c2ccccc2)=N1)c1ccc([N+](=O)[O-])s1,-4,12,14,.,-8,21
O=C(CN1CCN(c2ccc(F)cc2)CC1)N1CCC(Cc2ccccc2)CC1,9,8,6,31*,4,16
Cc1ccc(/C=C2/NC(=O)N(Cc3ccccc3)C2=O)o1,5,0,-2,32,-2,19
Cc1oc(C)c(C(=O)O)c1C(=O)O,2,5,8,11,-5,-8
COc1cccc(N2C(=O)C3C(C2=O)C3(c2ccccc2)c2ccccc2)c1 (centres undefined),4,2,-17,32*,-5,4
COCCCN(C(=S)Nc1cc(Cl)cc(Cl)c1)C(C)c1ccncc1 (centres undefined),0,3,-9,68*,-11,-1
CNCCCC12CCC(c3ccccc31)c1ccccc12,2,-9,-13,29*!,1,36
CC(C)N(C(=O)COC(=O)CCC(=O)c1cccs1)c1ccccc1,.,.,.,.,1,18
CCn1cc(C2=NOC(C(=O)Nc3cc(OC)c(Cl)cc3OC)C2)c(C)n1 (centres undefined),4,2,2,33*,-2,15
CN(C(=S)NC(=O)C1CC1)c1ccc(O)cc1,.,-3,.,.,0,13
SMILES,EBNA-1 inhibitor,ZTA counter,PolyA inh,NALP1 inh,dFosB activator,NALP3 yeast inh
CCN(CC)CCN(C(=O)Cn1nnc(-c2ccc(C)o2)n1)C(C(=O)NC1CCCC1)c1ccc(F)cc1 (centres undefined),.,.,12,8,-1,32
Cc1ccc(CNC(=O)CCCn2c(=O)c3ccccc3n(CC(=O)NCc3ccco3)c2=O)cc1,1,-4,0,-6,0,2
Cc1ccc2nc(C)cc(Nc3ccc4c(c3)OCCO4)c2c1,-2,1,23,33*,31*,11
O=C(Nc1ccc(-c2nc3ccccc3s2)cc1)C1=COCCO1,43*,1,-33,45,-9,8
CCCNC(=O)N1CCN(c2nc(C(C)C)c3c(c2C#N)CC(C)(C)OC3)CC1,15,-4,-4,-1,-14,22
Cc1ccc(NC(=O)Cn2c(O)c(N=NC(=O)c3cc4ccccc4cc3O)c3ccccc32)cc1,0,-3,.,14,-11,.
CCOc1c(Cl)cc(CNCC(C)C)cc1OC,-6,-8,4,69,-10,8
N#CC(c1ccc(O)cc1)N1CCN(C(C#N)c2ccc(O)cc2)CC1 (centres undefined),.,.,.,.,0,.
COc1c(Cl)cc(Cl)cc1/C=N/NC(=O)c1nnn(-c2nonc2N)c1CN1CCC(C)CC1,-1,19,-10,15,-1,10
NCc1cc2c3c(c1)CCCN3CCC2,8,-7,24,20,40*,27
Cc1onc(-c2ccccc2Cl)c1C(=O)N1CCN(c2nc3ccccc3s2)CC1,-25,3,-6,34*,-8,6
COc1ccc(OCC(N)=O)cc1,1,11,-2,39*,-2,10
CCC1(CC)C(=O)N(C)C(=O)NC1=Nc1ccc(OC)cc1,-9,8,3,41*,-4,13
COc1ccc(NC(=O)CSC2CC(=O)N(c3ccc4c(c3)OCCO4)C2=O)cc1 (centres undefined),5,-14,-1,16,1,7
CCN(CC(=O)NCc1ccc(Cl)cc1)C(=O)c1cc2ccccc2o1,1,2,8,22,3,25
COc1ccccc1N(C(=O)c1snc(C(N)=O)c1N)C(C(=O)NCc1ccccc1)c1ccc(O)cc1 (centres undefined),.,.,-15,4,3,6
Cc1ccc2c(Cl)c(Cc3ccccc3)c(=S)[nH]c2n1,.,.,.,.,-6,.
Cc1ccc(N(C(C)C(=O)O)S(=O)(=O)c2c(C)[nH]c(=O)[nH]c2=O)cc1 (centres undefined),5,-16,-7,42*,16*,6
CCOc1ccccc1N(C)C(=O)CCS(=O)(=O)c1ccc2c(c1)NC(=O)CO2,-4,-1,2,-1,3,2
CCn1c(SCC(=O)NC(=O)NCc2ccco2)nc2sc(C)c(C)c2c1=O,28*,-11,-9,-11,-7,4
CCOc1ccc(NC(=O)C(C)C(Cc2ccc(C)cc2)C(=O)O)cc1 (centres undefined),-5,2,-6,6,-1,12
OCC[C@@H]1C[C@H](O)[C@@H](O)[C@]2(Cc3ccccc3CO2)O1,1,11,0,9,-2,8
COc1ccc(Cn2nnnc2CN2CCc3ccccc3C2)cc1,-9,-2,-2,27*,-10,14
O=C(c1ccccc1)c1c2c(cc3sc4ccccc4[n+]13)-c1cccc3cccc-2c13,-6,1,.,58*,22*,.
Cc1cc(Cl)c(OCCCn2ccnc2)c(Br)c1,-6,9,3,50*,-13,10
CN(CC(=O)Nc1ccccc1Cl)CC(=O)Nc1sc2c(c1C(N)=O)CCC2,6,-10,5,.,-6,7
CN(C)c1ccc(C(=O)OCC(=O)Nc2ccc(S(N)(=O)=O)cc2)cc1,34*,44*,7,11,82*,-12
CCc1c(O)nc(SCC(=O)Nc2ccc(Br)cc2)n(-c2ccc(C)cc2)c1=O,0,2,22,35*,-5,8
